About 4,200 (1.2%) of roughly 360,000 compounds were called active. What follows is part of a selection rich in actives, with near analogues and random picks from the rest. A number with no mark means an inactive call.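 The calls were made as follows: active = mean replicate inhibition at least 60% with every replicate also reaching 60%; inconclusive = only one of the two criteria is met; inactive = mean below 60% and not all replicates reaching 60%.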

A short description of this test: PAX8 transcriptional activity inhibition in RMG-I – RMG-I cells, luciferase, single concentration, primary screen (AID 652154).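 Also: luciferase light reporting Pax8 driven TPO promoter activity; plate controls were median of neutral control wells for no effect and mitoxantrone controls for full effect.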 The following applies: RMG-I TPO-luciferase reporter, SteadyGlo, 24 h; at 12.6 µM; active compounds read high. A general note: In a reporter assay the amount or activity of a reporter protein is the signal.
What is called inhibition is the relative decrease from the control value, in per cent. With `Cc1ccc(S(=O)(=O)N(C)C[C@H]2Oc3ccc(NS(=O)(=O)c4ccccc4)cc3CC(=O)N([C@@H](C)CO)C[C@H]2C)cc1`, the inhibition is -2.41%.

On to `CC(=O)Nc1c2c(nn1-c1cccc(C)c1)CSC2`, for which the inhibition is 13.4%.

In the case of `O=C(C[C@H]1CC[C@H]2[C@@H](COC[C@@H](O)CN2CCC(F)(F)F)O1)NCc1ccc2c(c1)OCO2`, the inhibition is -15.5%.

On to `COc1cccc(S(=O)(=O)N(C)C[C@@H]2Oc3cc(C4=CCCCC4)ccc3S(=O)(=O)N([C@H](C)CO)C[C@H]2C)c1`, for which the inhibition was 65.8% (active).

With `O=C(C(=O)N1CCC(CNC(=O)c2cccnc2Cl)CC1)c1cccs1`, the inhibition is -11.9%.

As for `CCCCC(=O)NC(c1ccc(OC)c(OC)c1)c1ccc2cccnc2c1O` (stereo not given), the inhibition was 78.7% (active).

Turning to `O=C(NNC(=S)NC(=O)c1cn(-c2ccccc2)nc1-c1ccccc1)c1ccncc1`, the inhibition is -7.23%.

As for `C[C@@H]1CN([C@H](C)CO)C(=O)Cc2cc(NC(=O)Nc3ccc4c(c3)OCO4)ccc2O[C@H]1CN(C)Cc1ccc(C(F)(F)F)cc1`, the inhibition is 13.6%.

Take `COc1ccccc1NC(=O)N1CCCCN2[C@H](C1)[C@H](c1ccc(-c3ccccc3)cc1)[C@@H]2CO`: the inhibition was -14.1%.

In the case of `COc1ccc(N(C)C(=O)CCS(=O)(=O)c2cccc3nsnc23)cc1`, the inhibition was 1.7%.

Consider `Cc1ccc(C(=O)C(=S)N2CCOCC2)cc1`, for which the inhibition was 67.2% (active).

As for `N#Cc1c(NC(=O)C2CCCO2)sc2c1CCCCC2` (stereo not given), the inhibition was -175%.

For `CCCCCCCCC(=O)NCCOc1ccccc1`, the inhibition is 111% (active).

Turning to `C[C@@H]1CN([C@H](C)CO)C(=O)c2cc(NC(=O)Nc3ccc(F)cc3)ccc2O[C@@H](C)CCCCO[C@@H]1CN(C)CC1CCCCC1`, the inhibition was 17%.

Regarding `O=C(NC1CCCCC1)N[C@H]1CC[C@H](CCNS(=O)(=O)c2ccc(F)cc2)O[C@H]1CO`, the inhibition is 1.61%.

On to `COc1ccc(S(=O)(=O)N(C)C[C@@H]2OCCCC[C@@H](C)Oc3ccc(NS(=O)(=O)c4ccccc4)cc3C(=O)N([C@@H](C)CO)C[C@H]2C)cc1`, for which the inhibition is 19.7%.

On to `COc1ccc(CN2C(=O)C(CC(=O)NCCCCc3ccccc3)CC(C(=O)N3CCOCC3)=C2C)cc1` (stereo not given), for which the inhibition is 91.4% (active).

With `N#C[C@@H]1N[C@@H](CO)[C@@H]1c1ccc(C#Cc2ccccc2F)cc1`, the inhibition is -118%.

`O=C(c1cccc(F)c1)N1CCCCN2[C@H](CO)[C@@H](c3ccc(-c4cncnc4)cc3)[C@H]2C1`: the inhibition was -27.3%.

In the case of `C=C1C(=O)[C@]23C[C@H]1CCC2[C@@]1(C)C(C[C@@H]3O)[C@](C)(C(=O)O)CC[C@@H]1O` (stereo not given in full), the inhibition was 71.9% (active).

As for `CC(=O)N1[C@@H](CO)[C@@H](c2ccccc2)[C@@H]1CN(C)C(=O)CN1CCOCC1`, the inhibition was 12.7%.

For `Cn1cnc(S(=O)(=O)N2C[C@H](O)COC[C@@H]3O[C@H](CC(=O)NC4CCCC4)CC[C@H]32)c1`, the inhibition is -34%.

For `Cc1ccc(S(=O)(=O)Nc2ccc3c(c2)C(=O)N([C@@H](C)CO)C[C@@H](C)[C@H](CN(C)CC2CC2)O3)cc1`, the inhibition is -3.68%.

For the compound `CCCC#Cc1cnc2c(c1)C(=O)N([C@@H](C)CO)C[C@@H](C)[C@@H](CN(C)C(=O)c1ccccc1)O2`, the inhibition is 8.32%.

For the compound `CC1CCCCC1NC(=O)COc1ccc(C#N)cc1` (stereo not given), the inhibition is -9.56%.

The values above are taken from PubChem BioAssay AID652154 (Broad Institute, 2013).
